Screening results as filed in PubChem BioAssay.
12-LOX inh – blocks human arachidonate 12S-lipoxygenase; purified 12hLO, xylenol orange hydroperoxide absorbance; P18054; Potency, µM (highest dose often 108 µM), actives largely listed as inhibitors; actives 1.1% (n = 580,000)
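Hydroperoxide product was detected by ferrous iron/xylenol orange as the 573 to 405 nm absorbance ratio. Arachidonic acid at 40 uM (final) was turned over for 30 min at room temperature by 150 nM human 12hLO, pH 7.0 Hepes buffer, after 15 min compound preincubation.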
Sfp inh – Sfp phosphopantetheinyl transferase inhibition; Q9F4F7; Biochemical Sfp PPTase activity, qHTS; Potency, µM, most hits filed as inhibitors; actives 3.5% (n = 310,000);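 note: the enzyme is Sfp with the accession as filed and its product quenches rhodamine fluorescence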
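Compounds were incubated with enzyme (final 15 nM) for 15 min at room temperature before substrate addition started the reaction. Fluorescence at 525 nm excitation, 598 nm emission was recorded immediately and after 30 minutes.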
G9a inh – G9a (human) methyltransferase inhibition; Q96KQ7; G9a H3K9 monomethylation, AlphaScreen, 2 h; Potency, µM (top dose mostly 102 µM), usual class: inhibitors; actives 8.8% (n = 350,000); AID 504332; note: nearly all actives have a fitted effect of over 75% in size
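AlphaScreen read-out: biotin-H3K9 peptide (500 nM) methylation by 20 nM enzyme with 20 uM SAM, 2 h at room temperature after 15 min compound preincubation; anti-monomethyl H3K9 antibody plus donor/acceptor beads, 10 min dark.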
VDR inhibitor – blocks the human vitamin D receptor | P11473 | Potency, µM, most hits filed as inhibitors | VDR-SRC2-3 peptide fluorescence polarization, 2 h | actives 0.93% (n = 400,000)
Target sequence (P11473 whole entry, looked up): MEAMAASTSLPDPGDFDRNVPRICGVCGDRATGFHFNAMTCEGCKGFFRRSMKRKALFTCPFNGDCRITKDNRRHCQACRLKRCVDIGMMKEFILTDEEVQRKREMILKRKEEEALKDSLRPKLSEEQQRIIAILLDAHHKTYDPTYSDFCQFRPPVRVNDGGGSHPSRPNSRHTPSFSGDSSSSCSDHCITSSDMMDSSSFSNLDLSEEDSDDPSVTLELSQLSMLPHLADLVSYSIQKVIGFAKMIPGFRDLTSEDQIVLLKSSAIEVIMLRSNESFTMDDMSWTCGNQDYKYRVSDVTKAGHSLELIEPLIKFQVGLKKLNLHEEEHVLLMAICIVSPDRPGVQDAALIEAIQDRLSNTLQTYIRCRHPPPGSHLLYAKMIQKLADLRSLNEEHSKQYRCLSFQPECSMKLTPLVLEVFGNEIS
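Fluorescence polarization assay measuring small-molecule disruption of VDR binding to the coregulator peptide SRC2-3. Compounds were pin-transferred (23 nl) into the reagent mix and incubated 2 h at room temperature before reading.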
Glioma ERSR ind – inducers of ER stress response in human glioma cells. Potency, µM, actives largely listed as activators. U87-MG GRP78 promoter luciferase reporter, 16 h. actives 0.02% (n = 420,000). AID 602332; note: series mostly up to about 76 µM; nearly all actives have a fitted effect of over 35% in size
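ERSR induction read as luciferase luminescence (Bright-Glo, 10 min at room temperature) in stably transfected human U87-MG glioma cells exposed to compounds for 16 h, using GRP78 as sensor.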
Large screens that a line does not name were inactive. The entries come from a sample that favours hits as a whole. Calls come from the whole dose curve; as a rule, active = well fitted curve in the direction sought with a large enough effect; inconclusive = small, poorly fitted or top-dose-only effect, or another doubt; inactive = no such curve, though single readings can be large; an effect the other way counts as inactive or inconclusive.

O=c1cc(O)n(-c2ccc(Cl)cc2)c(=S)[nH]1	12-LOX inh inconclusive, Sfp inh 50µM, G9a inh 10µM
CCOC(=O)CCCNC(=O)COC(=O)[C@@H]1CCCN1S(=O)(=O)c1ccc(Cl)cc1	12-LOX inh inconclusive, G9a inh 50.1µM
CS(=O)(=O)N1CCN(C2C3CC4CC(C3)CC2C4)CC1 (configuration not stated)	none (no result: G9a inh)
O=C(O)c1cccc2cccc(-c3c4ccc(=O)c(O)c-4oc4c(O)c(O)ccc34)c12	12-LOX inh 6.3µM, VDR inhibitor inconclusive (no result: Sfp inh, G9a inh)
CCOc1ccc(NC(=O)c2c(NC(=O)CN3CCCC(C)C3)sc3c2CCC3)cc1 (configuration not stated)	none (no result: Sfp inh, G9a inh, VDR inhibitor, Glioma ERSR ind)
OC[C@H]1OC(Nc2ccc(N=Nc3ccccc3)cc2)[C@@H](O)[C@@H](O)[C@@H]1O (some centres not stated)	none (no result: G9a inh)
CCOC(=O)N1CCc2c(sc(NC(=O)c3ccc(Cl)s3)c2C(N)=O)C1	Sfp inh 50µM, G9a inh 28µM (no result: 12-LOX inh, VDR inhibitor, Glioma ERSR ind)
Cc1cc(C(=O)O)ccc1-c1ccc(/C=N/n2cnnc2)o1	G9a inh 56µM
Cc1ccc(CNc2ccc(N3CCOCC3)cc2)cc1	12-LOX inh inconclusive, G9a inh 28.2µM
COc1ccc(C2=CC(c3ccc(OC)c(OC)c3)n3nnnc3N2)c(OC)c1 (configuration not stated)	G9a inh 50µM
COc1ccc(-c2cc(-c3ccc4cn[nH]c4c3)cn3cncc23)cc1	12-LOX inh 8.91µM (no result: Sfp inh, G9a inh, VDR inhibitor, Glioma ERSR ind)
CC(C)N1CCC(N2CCN(Cc3cn(C(C)C)c4ccccc34)CC2CCO)CC1 (configuration not stated)	none (no result: Sfp inh, G9a inh, VDR inhibitor, Glioma ERSR ind)
C=CCOc1ccccc1CN1CCC(CO)(CCOc2ccccc2)CC1	none
Cn1nnc(NC(=S)NC(=O)c2ccc(-c3ccc(Br)cc3)o2)n1	G9a inh inconclusive
CNCCOc1ccc(Cl)c(Cl)c1	G9a inh 40µM
CCCCCNC(=O)C(c1ccc(OC)cc1)n1c(=O)c(-c2ccco2)nc2ccccc21 (configuration not stated)	12-LOX inh 5.62µM (no result: Sfp inh, G9a inh, VDR inhibitor, Glioma ERSR ind)
COc1ccc(N2CCN(CC(O)COC(C)(C)C)CC2)cc1 (configuration not stated)	G9a inh 10µM
Cc1nonc1NC(=O)COc1ccc(C(C)(C)C)cc1	none (no result: Sfp inh, G9a inh, VDR inhibitor, Glioma ERSR ind)
CC(Nc1ccc(-c2ccccc2)cc1)C(=O)Nc1ccc(Cl)cn1 (configuration not stated)	none (no result: Sfp inh, G9a inh, VDR inhibitor, Glioma ERSR ind)
CCOC(=O)C1CCCCN1Cc1cc(Cl)ccc1O (configuration not stated)	12-LOX inh inconclusive
COc1ccc(CN2CCC3(C2)C(=NC2CCCCC2)NC(=O)N3c2cccnc2)cc1 (configuration not stated)	none (no result: Sfp inh, G9a inh, VDR inhibitor, Glioma ERSR ind)
O=C1OC2C3CC(C2Sc2ccc(Cl)cc2)C(C(=O)O)C13 (configuration not stated)	none (no result: Sfp inh, G9a inh, VDR inhibitor, Glioma ERSR ind)
COC(=O)[C@@H]1Cc2ncn(C)c2CN1S(=O)(=O)c1ccc(F)cc1	12-LOX inh 56µM (no result: Sfp inh, G9a inh, VDR inhibitor, Glioma ERSR ind)
Cc1cc(C)c(NC(=O)c2cccc(NC(=O)c3ccco3)c2)c(C)c1	none
Nc1ccc2c(c1Cl)C(=O)c1ccc(N)c(Cl)c1C2=O	G9a inh 25µM
CCc1nnsc1C(=O)N(C)CCOc1ccc(C)cc1	none (no result: Sfp inh, G9a inh, VDR inhibitor, Glioma ERSR ind)
CCCCCNC(=O)C(c1ccccc1F)n1c(=O)c(-c2ccco2)nc2ccccc21 (configuration not stated)	12-LOX inh 20µM (no result: Sfp inh, G9a inh, VDR inhibitor, Glioma ERSR ind)
CCN(CC)C(=O)c1cccc(NC(=O)c2cc(=O)c3cc(C)ccc3o2)c1	none (no result: Sfp inh, G9a inh, VDR inhibitor, Glioma ERSR ind)
COC(=O)C1=C(C)NC(C)=C(C(=O)OC)C1c1ccc(-c2cc(Cl)ccc2Cl)o1	12-LOX inh inconclusive, Sfp inh inconclusive, G9a inh 18µM
CC(=O)c1cccc(NC(=O)c2cccc[n+]2[O-])c1	none (no result: Sfp inh, G9a inh, VDR inhibitor, Glioma ERSR ind)
O=C(NCCc1c[nH]c2ccccc12)c1cc2ccccc2[nH]1	none (no result: Sfp inh, G9a inh, VDR inhibitor, Glioma ERSR ind)
O=C(Nc1nc2ccsc2c(=O)s1)c1ccco1	Sfp inh inconclusive, G9a inh 40µM
CN(Cc1cccs1)C(=O)c1ccc2ccccc2c1	none (no result: Sfp inh, G9a inh, VDR inhibitor, Glioma ERSR ind)
Cc1ccc(C(=O)N2CCCC(Nc3ccc(C(C)C)cc3)C2)cn1 (configuration not stated)	G9a inh 40µM
Nc1ccc2c(c1)C/C(=C/c1ccco1)C2=O	12-LOX inh inconclusive, G9a inh 7.1µM
CCOC(=O)c1c(-c2ccc(OC)cc2)csc1NC(=O)CCN1C(=O)c2ccccc2C1=O	12-LOX inh inconclusive, Sfp inh 50.1µM, G9a inh inconclusive
C/C=C\C(=O)Nc1cccc(C2=NOC3(C2)C[C@@H](C(N)=O)N(C(=O)c2ccccc2)C3)c1 (some centres not stated)	none
CC(C)C(C)NC(=O)Nc1ccc(C(N)=O)c(Cl)c1 (configuration not stated)	none (no result: Sfp inh, G9a inh, VDR inhibitor, Glioma ERSR ind)
CCOC(=O)CCc1c(C)nc2c(-c3ccccc3)c(C)[nH]n2c1=O	G9a inh inconclusive (no result: Sfp inh)
